The results in this text go back to PubChem BioAssay (Tox21).

The nature of test [1]: qHTS assay to identify small molecule antagonists of the androgen receptor (AR) signaling pathway using the MDA cell line in the presence of 0.5 nM R1881 - cell viability counter screen (AID 1259242). Note: nearly all actives have a fitted effect of over 45% in size. Note: potency is the fitted concentration of half-maximal effect. In short, it runs like this: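 Live-cell protease fluorescence, CellTiter-Fluor, 30 min at 37C. Cells: MDA-kb2, 3,000/well, preincubated 5 hr. Compounds plus 0.5 nM R1881 final, 16 hr, 37C, 0% CO2.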
For orientation: qHTS replaces the single test concentration by a dilution series.

Test [2] is described as follows: qHTS assay to identify small molecule phospholipidosis (PLD) inducers (AID 1259344; active = well fitted curve in the direction sought with a large enough effect; an effect the other way counts as inactive or inconclusive). In outline:
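Accumulated phospholipid, stained red by LipidTOX during 24 h compound treatment of HepG2 cells at 37 C, is quantified from images as pit number and intensity, normalised per cell using Hoechst-stained nuclei.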

The nature of test [3]: qHTS assay to identify small molecule HDAC inhibitors (AID 1259364). Note: potency is the fitted concentration of half-maximal effect.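 Note: wild-type HCT-116 cells with endogenous class I/II HDAC activity; nearly all actives have a fitted effect of over 45% in size.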 In outline:
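HCT-116 (wild type), 1,500 cells/well, overnight; compound 2 hr 37C 5% CO2; HDAC-Glo I/II reagent 30 min RT; luminescence readout.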

Test [4] can be described thus: qHTS assay to identify small molecule agonists of the sonic hedgehog signaling (Shh) pathway - cell viability counter screen (AID 1259366). Note: nearly all actives have a fitted effect of over 50% in size. Note: potency is the fitted concentration of half-maximal effect. In outline: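 NIH/3T3-derived Gli1-Luc reporter cells, 2,000 per well, received compound after 4 h and were treated about 23 h at 37C. Viability measured in the same wells by CellTiter-Fluor fluorescence after 1 h.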
Test [5] is described as follows: qHTS assay to identify small molecule antagonists of the sonic hedgehog signaling (Shh) pathway - cell viability counter screen (AID 1259367). Note: nearly all actives have a fitted effect of over 55% in size. Note: potency is the fitted concentration of half-maximal effect. In outline: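 CellTiter-Fluor signal in conditioned medium-stimulated 3T3 Gli1-Luc cells, 23 hr compound exposure, 37C.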
Test [6] is described as follows: qHTS assay to identify small molecule agonists of the sonic hedgehog signaling (Shh) pathway (AID 1259368; calls by dose curve;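 note: NIH/3T3-derived 3T3Gli1-Luc cells carrying a stable Gli1-driven firefly luciferase reporter; series mostly up to about 92 µM; nearly all actives have a fitted effect of over 15% in size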). In outline: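 Read-out: firefly luciferase luminescence from a Gli1 response element reporter stably integrated in NIH/3T3-derived 3T3Gli1-Luc cells, measured 30 min at room temperature after reagent addition. Compound exposure lasted 24 hr at 37 C, 5% CO2.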

Test [7] is described as follows: qHTS assay to identify small molecule antagonists of the sonic hedgehog signaling (Shh) pathway (AID 1259369; calls by dose curve; note: nearly all actives have a fitted effect of over 45% in size; note: potency is the fitted concentration of half-maximal effect). In outline: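 Luminescence readout: firefly Luc under Gli1 response element in 3T3Gli1-Luc cells (NIH/3T3 clone). Antagonist mode, stimulation by conditioned medium; compound exposure 24hr at 37 C, 5% CO2.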
The nature of test [8]: qHTS assay to identify small molecule agonists of the androgen receptor (AR) signaling pathway in the presence of an antagonist - cell viability counter screen (AID 1259379). Note: nearly all actives have a fitted effect of over 25% in size. Note: potency is the fitted concentration of half-maximal effect. In short, it runs like this:
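Viability counter screen: CellTiter-Fluor fluorescence, measured in the same wells as the luciferase read-out. MDA-kb2 cells, 3,000/well, with nilutamide at 3.0uM final and compounds at 15 concentrations, 16 hr at 37C, 0% CO2.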

A short description of test [9]: qHTS assay to identify small molecule agonists of the estrogen receptor beta (ER-beta) signaling pathway - cell viability counter screen (AID 1259380). Note: nearly all actives have a fitted effect of over 30% in size. Note: potency is the fitted concentration of half-maximal effect. In outline: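 Luminescence read-out (CellTiter-Glo, 30 min, room temp) taken in the same wells as the beta-lactamase reporter assay; ER-beta-UAS-bla HEK293T cells exposed to DMSO-dissolved compounds for 16 hr at 37C in 2% charcoal-stripped FBS medium.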

Test [10] in a line: qHTS assay to identify small molecule antagonists of the estrogen receptor beta (ER-beta) signaling pathway - cell viability counter screen (AID 1259382). Note: nearly all actives have a fitted effect of over 55% in size. Note: potency is the fitted concentration of half-maximal effect. In outline: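 Luminescent ATP read-out (CellTiter-Glo, 30 min, RT) taken in the same wells as the bla reporter assay. HEK293T ER-beta-UAS-bla cells in 2% charcoal-stripped FBS were exposed to compounds with 1nM E2 for 16 hr at 37C.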

Test [11] can be described thus: qHTS assay to identify small molecule agonists or antagonists of the thyroid stimulating hormone receptor (TSHR) signaling pathway - wild type cell line counter screen (AID 1259384; calls by dose curve). In outline: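 Counter screen in untransfected Hek293: compounds (15-point titration, triplicate) plus phosphodiesterase inhibitor Ro20-1724 added after 18 h plating; 30 min RT. Intracellular cAMP via competitive d2/cryptate immunoassay, 1 h incubation.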

For test [12], the target named is Thyrotropin receptor (Homo sapiens) (UniProt P16473). In words: qHTS assay to identify small molecule antagonists of the thyroid stimulating hormone receptor (TSHR) signaling pathway (AID 1259385; calls by dose curve; note: nearly all actives have a fitted effect of over 20% in size). In outline:
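Antagonist mode: compound-treated TSHR-expressing HEK293 cells were stimulated with 1.5 ng/mL TSH (final) in presence of Ro20-1724 for 30 min at RT. HTRF cAMP detection after 1 h; each compound tested at 15 concentrations, triplicate.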

Test [13] can be described thus: qHTS assay to identify small molecule agonists of the estrogen receptor alpha (ER-alpha) signaling pathway in the presence of an antagonist - cell viability counter screen (AID 1259386). Note: nearly all actives have a fitted effect of over 30% in size. Note: potency is the fitted concentration of half-maximal effect. In outline: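 Read-out: CellTiter-Fluor fluorescence after 1hr reagent incubation, measured in the same wells as the luciferase readout. VM7Luc4E2 cells were exposed to 15 compound concentrations with 10.0nM ICI-182,780 for 22hr at 37C.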

Test [14] concerns the target Estrogen receptor (Homo sapiens) (UniProt P03372). Put plainly: qHTS assay to identify small molecule antagonists of the estrogen receptor alpha (ER-alpha) signaling pathway using the BG1 cell line in the presence of 0.1 nM 17-beta-estradiol (AID 1259244). Note: nearly all actives have a fitted effect of over 50% in size. In short, it runs like this: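 Luminescence after ONE-Glo (30 min, room temperature) measured ERE-luciferase activity in VM7Luc4E2 cells treated 22 h with compound and 0.1 nM final 17beta-estradiol as stimulator.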

Test [15] has as its target Androgen receptor (Homo sapiens) (UniProt P10275). Put plainly: qHTS assay to identify small molecule agonists of the androgen receptor (AR) signaling pathway in the presence of an antagonist (AID 1259381; calls by dose curve; note: nearly all actives have a fitted effect of over 15% in size). In short, it runs like this:
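Luciferase read-out (ONE-Glo, 30min room temperature) in MDA-kb2 MMTV-reporter cells; agonist mode run in presence of AR antagonist nilutamide, 3.0uM final. Compounds tested as 15-point series, 16hr exposure at 37C, 0% CO2.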

For test [16], the target named is Estrogen receptor beta (Homo sapiens) (UniProt Q92731). Put plainly: qHTS assay to identify small molecule agonists of the estrogen receptor beta (ER-beta) signaling pathway (AID 1259377; active = well fitted activation curve with a large enough effect in the signal ratio in the repeat runs, not every such curve was filed as active; the % refers to the signal ratio). In outline: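 ER-beta-UAS-bla HEK293T cells in medium with 2% charcoal-stripped FBS were exposed to compounds for 16 h at 37C. Beta-lactamase reporter activity was read as fluorescence after 2 h with LiveBLAzer B/G FRET substrate at room temperature.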

For test [17] the target is unchanged. In words: qHTS assay to identify small molecule antagonists of the estrogen receptor beta (ER-beta) signaling pathway (AID 1259378; active = well fitted inhibition curve with a large enough effect in the signal ratio in the repeat runs, not every such curve was filed as active; the % refers to the signal ratio). In outline: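 Antagonist mode: compounds added to beta-lactamase reporter HEK293T ER-beta-UAS cells stimulated with E2 (1nM final), 16 hr at 37C. LiveBLAzer B/G FRET substrate, 2 hours room temperature, fluorescence read-out.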

A short description of test [18]: qHTS assay to identify small molecule HDAC inhibitors - cell viability counter screen (AID 1259365). Note: series mostly up to about 92 µM; nearly all actives have a fitted effect of over 50% in size. In short, it runs like this:
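Wild-type HCT-116 cells, 1,500/well, cultured overnight, then compound-treated 2 h at 37 C. Viability measured as ATP luminescence with CellTiter-Glo after 30 min at room temperature.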

Test [19] addresses Estrogen receptor (Homo sapiens) (UniProt P03372). In words: qHTS assay to identify small molecule agonists of the estrogen receptor alpha (ER-alpha) signaling pathway in the presence of an antagonist (AID 1259383; calls by dose curve; note: top concentration of the series differs between compounds; nearly all actives have a fitted effect of over 15% in size). In outline: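 Luciferase luminescence (ONE-Glo, 30min at room temperature) measured in VM7Luc4E2 cells after 22hr compound exposure at 15 concentrations, with 10.0nM ICI-182,780 final present; cells express endogenous ER-alpha and carry four EREs upstream of luciferase.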

“And” between values parts separate entries of the source, which are not always exact repeats. Equal entries are not always repeated. Inconclusive results are not listed. A structure can be active in one record and inactive in another. The source made the active and inactive calls. Unless noted, calls come from the whole dose curve; as a rule, active = well fitted curve in the direction sought with a large enough effect in the repeat runs; inconclusive = weak or mixed curves; inactive = no such curve, though single readings can be large; an effect the other way counts as inactive or inconclusive.

Sequence of Thyrotropin receptor (Homo sapiens) (P16473 whole entry, looked up): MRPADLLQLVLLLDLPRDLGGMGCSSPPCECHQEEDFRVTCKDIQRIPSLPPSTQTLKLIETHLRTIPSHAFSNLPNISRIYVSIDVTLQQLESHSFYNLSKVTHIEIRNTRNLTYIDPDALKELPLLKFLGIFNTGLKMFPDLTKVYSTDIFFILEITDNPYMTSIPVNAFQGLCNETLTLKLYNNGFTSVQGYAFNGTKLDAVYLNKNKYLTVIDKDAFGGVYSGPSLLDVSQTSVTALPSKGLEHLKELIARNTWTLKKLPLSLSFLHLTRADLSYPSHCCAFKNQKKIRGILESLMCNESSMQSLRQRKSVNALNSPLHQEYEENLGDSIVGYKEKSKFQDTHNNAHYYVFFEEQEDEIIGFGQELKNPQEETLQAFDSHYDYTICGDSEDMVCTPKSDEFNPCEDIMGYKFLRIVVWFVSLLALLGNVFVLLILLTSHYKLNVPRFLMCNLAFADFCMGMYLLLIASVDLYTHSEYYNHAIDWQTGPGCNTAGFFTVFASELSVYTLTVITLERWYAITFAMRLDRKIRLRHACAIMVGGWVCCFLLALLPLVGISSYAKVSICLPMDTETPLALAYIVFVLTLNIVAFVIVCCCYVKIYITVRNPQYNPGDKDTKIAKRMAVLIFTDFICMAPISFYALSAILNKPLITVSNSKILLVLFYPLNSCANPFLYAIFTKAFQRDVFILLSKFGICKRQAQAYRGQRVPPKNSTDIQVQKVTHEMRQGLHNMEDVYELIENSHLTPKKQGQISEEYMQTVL
Sequence of Estrogen receptor beta (Homo sapiens) (Q92731 whole entry, looked up): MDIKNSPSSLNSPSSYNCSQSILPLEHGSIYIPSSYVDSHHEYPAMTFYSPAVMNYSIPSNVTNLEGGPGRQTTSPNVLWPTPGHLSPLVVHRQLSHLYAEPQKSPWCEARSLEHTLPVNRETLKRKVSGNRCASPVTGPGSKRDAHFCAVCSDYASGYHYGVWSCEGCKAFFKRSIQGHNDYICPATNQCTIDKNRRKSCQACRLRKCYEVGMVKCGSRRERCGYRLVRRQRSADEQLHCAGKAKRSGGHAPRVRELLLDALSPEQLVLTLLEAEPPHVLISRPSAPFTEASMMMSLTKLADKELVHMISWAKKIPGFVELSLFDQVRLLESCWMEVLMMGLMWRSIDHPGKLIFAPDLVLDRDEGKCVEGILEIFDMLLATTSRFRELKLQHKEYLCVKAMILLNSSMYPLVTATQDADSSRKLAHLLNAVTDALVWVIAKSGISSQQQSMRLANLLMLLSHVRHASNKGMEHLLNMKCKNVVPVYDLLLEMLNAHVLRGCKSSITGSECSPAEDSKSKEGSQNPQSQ
Sequence of Estrogen receptor (Homo sapiens) (P03372 whole entry, looked up): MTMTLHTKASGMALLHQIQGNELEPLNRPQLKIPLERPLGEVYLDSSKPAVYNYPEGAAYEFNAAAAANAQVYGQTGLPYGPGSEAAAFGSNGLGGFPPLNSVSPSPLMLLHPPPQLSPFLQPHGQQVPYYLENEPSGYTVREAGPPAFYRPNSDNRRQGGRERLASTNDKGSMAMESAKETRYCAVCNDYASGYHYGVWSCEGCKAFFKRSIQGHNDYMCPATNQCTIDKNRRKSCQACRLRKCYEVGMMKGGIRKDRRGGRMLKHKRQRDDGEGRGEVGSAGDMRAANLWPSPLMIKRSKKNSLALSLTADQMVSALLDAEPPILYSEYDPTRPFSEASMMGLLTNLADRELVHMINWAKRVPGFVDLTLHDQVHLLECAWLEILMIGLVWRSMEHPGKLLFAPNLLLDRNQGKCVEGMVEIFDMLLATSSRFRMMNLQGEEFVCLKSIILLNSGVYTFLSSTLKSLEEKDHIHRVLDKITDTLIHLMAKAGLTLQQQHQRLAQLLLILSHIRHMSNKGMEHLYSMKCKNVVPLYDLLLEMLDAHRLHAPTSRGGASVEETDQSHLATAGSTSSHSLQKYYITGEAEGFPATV
Sequence of Androgen receptor (Homo sapiens) (P10275 whole entry, looked up): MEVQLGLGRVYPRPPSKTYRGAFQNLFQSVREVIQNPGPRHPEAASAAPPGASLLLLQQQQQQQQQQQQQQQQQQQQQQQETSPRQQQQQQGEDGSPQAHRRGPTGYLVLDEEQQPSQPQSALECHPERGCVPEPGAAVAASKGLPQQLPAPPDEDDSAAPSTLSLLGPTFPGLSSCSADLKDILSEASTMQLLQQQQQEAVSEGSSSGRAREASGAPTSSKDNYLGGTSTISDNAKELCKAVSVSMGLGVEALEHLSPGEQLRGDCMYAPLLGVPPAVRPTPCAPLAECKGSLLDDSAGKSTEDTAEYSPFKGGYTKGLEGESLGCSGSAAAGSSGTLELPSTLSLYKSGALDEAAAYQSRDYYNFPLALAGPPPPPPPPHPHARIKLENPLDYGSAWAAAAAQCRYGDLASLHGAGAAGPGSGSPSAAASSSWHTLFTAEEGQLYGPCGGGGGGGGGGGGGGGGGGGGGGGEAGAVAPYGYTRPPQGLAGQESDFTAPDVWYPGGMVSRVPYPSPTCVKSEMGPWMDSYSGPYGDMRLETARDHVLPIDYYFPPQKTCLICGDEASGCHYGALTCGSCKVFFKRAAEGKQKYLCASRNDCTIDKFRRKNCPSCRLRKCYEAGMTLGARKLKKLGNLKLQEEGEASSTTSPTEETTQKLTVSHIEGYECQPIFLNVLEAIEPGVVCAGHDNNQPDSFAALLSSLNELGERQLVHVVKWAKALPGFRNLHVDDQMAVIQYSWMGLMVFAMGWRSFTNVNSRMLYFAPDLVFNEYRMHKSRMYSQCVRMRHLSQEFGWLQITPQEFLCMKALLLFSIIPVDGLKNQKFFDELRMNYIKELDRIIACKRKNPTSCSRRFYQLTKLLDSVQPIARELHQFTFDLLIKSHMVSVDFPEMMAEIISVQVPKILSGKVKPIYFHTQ

As to `CN(C)C(=S)SC(=S)N(C)C`, the Potency in test [1] is 2.5 µM (active) and 1.72 µM (active) and 3.35 µM (active); in test [4], 3.14 µM (active) and 545 nM (active) and 2.11 µM (active); in test [5], 789 nM (active) and 217 nM (active) and 6.68 µM (active); in test [7], 280 nM (active) and 109 nM (active) and 2.66 µM (active); in test [8], 3.96 µM (active) and inactive; in test [9] it was 1.25 µM (active) and 2.17 µM (active) and 1.06 µM (active). In addition, the Potency in [10] is 1.37 µM (active) and 1.88 µM (active); in [13] it was 35.3 µM (active) and 3.06 µM (active) and inactive. In addition, the Potency entry in test [2], in test [3], in test [11] and in test [12] was “inactive” throughout. Also, the molecule was called inactive in [6].
With `COc1ccc(CN(CCN(C)C)c2ccccn2)cc1`, the Potency result in test [1], in test [2], in test [3], in [4], in [5] and in test [7] was “inactive” each time. Moreover, the Potency result in test [8], in test [10] and in test [13] was “inactive” in each case. Moreover, the molecule was classed as inactive in test [6]. Also, the Potency in [9] was 50.2 µM (active) and inactive.
Regarding `CC(=O)Nc1c(I)c(NC(C)=O)c(I)c(C(=O)O)c1I`, the Potency result in test [1], in test [2], in [3], in test [4], in [5] and in test [7] was “inactive” throughout. Moreover, the Potency result in test [8], in [9], in test [10], in [11], in test [12] and in [13] was “inactive” in each case. In addition, the outcome in test [6] was inactive.
For the molecule `O=C(Nc1ncc([N+](=O)[O-])s1)c1cccs1`, the Potency entry in test [14], in test [2], in test [4], in test [7], in test [15] and in test [11] was “inactive” each time. The Potency result in test [12] was “inactive”. The Potency in test [3] is 0.422 µM (active); in [8] it was 26.6 µM (active); in [13], 26.6 µM (active).
With `NS(=O)(=O)O`, the Potency result in [1], in test [3], in [4], in test [5], in test [7] and in test [16] was “inactive” in each case. In addition, the Potency result in test [17], in test [8], in test [9], in [10] and in test [13] was “inactive” in each case. In [6], the molecule was classed as inactive.
Consider `CC(=O)CC(c1ccccc1)c1c(O)c2ccccc2oc1=O` (stereo not drawn), for which the Potency result in [1], in test [2], in test [3], in test [4], in test [8] and in [9] was “inactive” each time. The Potency entry in [10] and in [13] was “inactive” in each case. The Potency in test [5] is 68.9 µM (active) and inactive; in test [7], 27.4 µM (active) and inactive. The outcome in [6] was inactive.
As for `Cc1ccc(S(=O)(=O)O)cc1`, the Potency result in [1], in test [3], in test [4], in test [5], in test [7] and in test [8] was “inactive” each time. For the same molecule, the Potency entry in test [9], in test [10] and in test [13] was “inactive” in each case. Also, the molecule was classed as inactive in test [6].
On to `CC(=O)C(=O)O`, for which the Potency entry in test [1], in test [3], in test [18], in test [4], in [5] and in test [7] was “inactive” each time. For the same molecule, the Potency entry in [8], in test [9], in [10], in test [11], in [12] and in [13] was “inactive” in each case. Besides, in test [6], the result was inactive.
Turning to `C=C1CC[C@H](O)C/C1=C\C=C1/CCC[C@]2(C)[C@@H]([C@H](C)CCCC(C)C)CC[C@@H]12`, the Potency result in test [1], in [2], in test [3], in test [19], in [11] and in test [12] was “inactive” in each case. The molecule was called inactive in test [6]. Further, the Potency in test [7] is 17.1 µM (active); in [9] it was 42.9 µM (active); in [10], 30.4 µM (active).
